Screening data as filed in PubChem.
In the library only some 12% were active in any assay of this set; here they are far more common.
Shiga inhibitor: A qHTS for Small Molecule Inhibitors of Shiga Toxin | AID 2315, 2010 | inhibition, % at 38.7 µM | 290,000 tested, 9.2% active | Vero cells, Shiga toxin protein synthesis inhibition reporter; in the data active = inhibition mostly above about 28%, no sharp cut-off; inactive = mostly below about 43%; also: 0% is about no effect
FMDV inh: High Throughput Screening for Foot and Mouth Disease Virus Antivirals | FMDV antiviral cell-based qHTS | 410,000 tested, 1.2% active | Potency, µM (series often up to 57.9 µM), inactives show at the highest dose activity change, negative = inhibition, actives largely listed as inhibitors | AID 1159524, 2015; calls by dose curve; tested in HEK293T cells; also: read-out not given here; potency is read from the fitted curve at half-maximal effect; % is scaled to controls: 0 for no effect and ±100 for the full control effect; nearly all actives have a fitted effect of over 45% in size
Cycloheximide cs: Cycloheximide Counterscreen for Small Molecule Inhibitors of Shiga Toxin; max response, %; cell reporter, cycloheximide protein synthesis inhibition counterscreen; 300,000 tested, 12% active; in the data active = max response mostly above about 13%, no sharp cut-off; inactive = mostly below about 14%; also: read at 38.3 µM for the half of the compounds with a filed dose; 0% is about no effect
Sm TGR inh: qHTS Assay for the Inhibitors of Schistosoma Mansoni Peroxiredoxins. 360,000 tested, 3% active. purified TGR, DTNB reduction, TNB absorbance 405 nm. AID 485364, 2010. Schistosoma mansoni thioredoxin glutathione reductase (TGR), Q962Y6. Potency, µM (top dose mostly 114 µM), inactives show at the top dose activity change, negative = inhibition, actives largely listed as inhibitors; active = well fitted inhibition curve with a large enough effect; inconclusive = small, poorly fitted or top-dose-only effect; inactive = no such curve, though single readings can be large or run the other way; also: potency is read from the fitted curve at half-maximal effect; % is scaled to controls: 0 for no effect and ±100 for the full control effect; nearly all actives have a fitted effect of over 60% in size
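Kinetic colorimetric format: TGR-catalysed, NADPH-driven DTNB reduction monitored via TNB absorbance. Enzyme dispensed at 20 nM; compound exposure 15 min at room temperature before reaction start.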
* marks the source's active call; other numbers are inactive results; u = inconclusive; x = not tested or not shown; + = active, no number; [ ] = dose if it differs, or a comment.

SMILES	Shiga inhibitor	FMDV inh	Cycloheximide cs	Sm TGR inh
CCOc1ccc(-c2nnc(NC(=O)Cc3cc(OC)c(OC)c(OC)c3)o2)cc1	73*	22%	18*	20%
OCc1ccccc1OCCCOc1cccc2cccnc12	53*	19%	26*	-1%
O=C(c1ccco1)N1CCN(C(=O)c2ccco2)C1=S	x	32µM*	x	x
O=C(C1=C(O)C(=O)N(CCN2CCOCC2)C1c1ccc(F)cc1)c1cc2ccccc2o1 (stereo not given)	2	-7%	-2	28µM*
NC(Cc1ccccc1)c1nc2ccccc2[nH]1 (stereo not given)	48*	16%	18*	6%
CCOc1ccc(-c2nc(CNC(=O)NC3CCCCC3)c(C)o2)cc1	x	17%	x	-3%
Cc1cc(C(=O)NCCC2=CCCCC2)ccc1[N+](=O)[O-]	96*	20%	49*	-6%
O=[N+]([O-])c1ccc(O)c(C(C#Cc2ccccc2)N2CCOCC2)c1 (stereo not given)	66*	1%	26*	-7%
Cn1c(Oc2ccc(F)cc2)nc2c1c(=O)n(Cc1ccccc1Cl)c(=O)n2C	x	18µM*	x	11%
COC(=O)c1cc(=O)n(Cc2ccc3c(c2)OCO3)c(=Nc2ccc(F)cc2)s1	18	13µM*	-2	5%
O=C(Nc1ccc(S(=O)(=O)N2CCCCC2)cc1)c1ccncc1	-11	-18%	-8	3%
COc1ccc(-c2nc(CCNC(=O)c3cc(OC)c(OC)c(OC)c3)cs2)cc1	x	-28%	x	7%
C/C(Cn1nnc([N+](=O)[O-])n1)=N\NC(=O)c1ccncc1	13	-21%	-1	-26%
COc1cc(/C=N/NC(=O)c2cccc([N+](=O)[O-])c2)ccc1OC(=O)c1ccco1	40*	11%	7	15%
CC(=O)N(C)Cc1ccc(C(=O)CSc2nnc(C3CC3)n2C2CC2)cc1	x	-6%	x	-3%
Cc1nn(C)c(C)c1/C=C/C(=O)c1ccccc1	36*	20%	27*	-1%
COc1ccc(C(=O)CN2CCN(S(=O)(=O)c3cccc([N+](=O)[O-])c3)CC2)cc1OC	-10	-11%	3	-23%
CC(C)c1ccc(NC(=O)Cn2nnc(C(=O)NCc3ccc(Cl)cc3)c2N)cc1	x	0%	x	5%
CCN(CC)C(=O)Cn1c(=O)n(Cc2ccc(C(=O)NCc3ccccc3Cl)cc2)c(=O)c2ccccc21	x	33%	x	7%
Cn1c(N)c(C(=O)COC(=O)c2cc(-c3ccccc3)nc3ccccc23)c(=O)n(Cc2ccccc2)c1=O	-20	-4%	-4	-7%
COc1ccc(C(=O)N(Cc2sccc2C)C2CCS(=O)(=O)C2)cc1Cl (stereo not given)	x	-11%	x	12%
Cc1csc(NC(=O)c2ccc(S(=O)(=O)N3CCCC3)cc2)n1	39	16%	17*	0%
COc1ccccc1CN1CCC2(CC1)c1ccccc1[C@@H](NC(=O)c1ccco1)[C@@H]2OC	x	-3%	x	x
CC1CCc2c(sc(NC(=O)c3ccco3)c2C(=O)O)C1 (stereo not given)	126*	-1%	40*	5%
O=C(C(=O)c1ccc(O)cc1)c1ccccc1	17	9%	2	0%
SMILES	Shiga inhibitor	FMDV inh	Cycloheximide cs	Sm TGR inh
Cc1ccnc(NC(=O)c2cc3ccccc3o2)c1	x	28µM*	x	0%
OCc1ccccc1O[C@H]1OC(CO)C(O)C(O)C1O (stereo not given in full)	x	-4%	x	x
O=C(NC1CC(=O)N(c2ccc(Cl)cc2)C1)C(=O)c1c[nH]c2ccccc12 (stereo not given)	x	-17%	x	-1%
COc1ccccc1/C=C/C=N/NC(=O)c1ccco1	78*	28%	32*	-31%
O=C(NNC(=O)c1cc2ccccc2o1)c1ccc(Cl)cc1	-5	9%	0	8%
CCn1cc(CN2CCOc3ccc(C(O)C4CCCCC4)cc3C2)c(C)n1 (stereo not given)	x	-20%	x	x
COc1ccc(CCN(C)CCC(=O)Nc2cc(C)ccc2C)cc1OC	2	0%	5	30%
CC(C)COc1ccc(C(=O)Nc2cc(-c3ccccc3)no2)cc1	x	20%	x	7%
Cc1cc(N2CCOCC2)nc2ccc(NC(=O)CCC(=O)N3CCCC(C)C3)cc12 (stereo not given)	92	-2%	54*	0%
O=C1c2ccccc2C(=O)N1Cc1cc(-c2ccccc2)no1	27*	x	19*	3%
CCN(CC)S(=O)(=O)c1cc(OC)c(Cl)cc1Cl	-2	-23%	28*	-20%
Cc1ccc(CSc2nnnn2C)cc1	40	26%	2	-17%
CNS(=O)(=O)c1cn(CC(=O)Nc2ccc(C(C)=O)cc2)cc1S(=O)(=O)NC	x	29%	x	9%
O=C1C(NS(=O)(=O)c2cccs2)=C(N2CCN(c3ccccc3)CC2)C(=O)c2ccccc21	44*	-20%	11	-36%
CCOc1cc(CNCc2ccncc2)cc(Br)c1OCc1ccc(F)cc1	-13	16µM*	-1	-4%
COc1cccc(C2CC(=O)N3CN(c4ccccc4F)CSC3=C2C#N)c1 (stereo not given)	-22	-3%	-6	35µM*
CCOC(=O)Nc1cccnc1Sc1ccc(Cl)cc1	x	-3%	x	x
COc1ccc(CC(=O)NCC(c2cccs2)S(=O)(=O)c2ccc(F)c(C)c2)cc1 (stereo not given)	x	-4%	x	-7%
CC(=C1C(=O)c2ccccc2C1=O)N1CCN(Cc2ccccc2)CC1	23	30%	8	40µM*
Cc1ccc(Cn2c(CNC(=O)Cc3cccc([N+](=O)[O-])c3)nc3cccnc32)cc1	x	7%	x	0%
CC(C)CCN1C(=O)N(c2ccccc2)C(=O)C1CC(=O)Nc1ccc(Cl)cc1 (stereo not given)	x	28%	x	19%
CCN(CC)c1ccc(NC(=O)Nc2ccccc2C(F)(F)F)cc1	42*	42%	24	-24%
Cc1cc(C)c2c(-n3cccc3)c(C(=O)NCCCN3CCCCC3C)sc2n1 (stereo not given)	x	-11%	x	10%
COc1ccc(Cc2c(C)nn(-c3nc(C)c(C(=O)Nc4cccc(C(C)=O)c4)s3)c2C)cc1	x	u	x	-1%
O=C(NCCc1ccccc1)c1ccc(=O)[nH]c1	57*	46%	26	-3%
SMILES	Shiga inhibitor	FMDV inh	Cycloheximide cs	Sm TGR inh
CNC(=O)C1CCC(Cn2c(=O)c3sccc3n(CC(=O)N3CCC(C)CC3)c2=O)CC1 (stereo not given)	x	-6%	x	2%
O=C(Nc1ccc(N2CCOCC2)cc1)Nc1ccc2nc(-c3ccco3)c(-c3ccco3)nc2c1	1	0%	3	4.5µM*
COc1ccc(-c2cc(=O)c3c(O)c(OC)c(OC)c(OC)c3o2)cc1	x	20%	x	x
O=C(CSc1nccn1-c1ccccc1)Nc1nc2ccccc2s1	x	-5%	x	0%
O=C(Nc1nc(-c2cccnc2)cs1)c1ccccc1Cl	18	9%	-2	13%
CCn1c(=N)n(CC(=O)c2ccc(Cl)c(Cl)c2)c2ccccc21	74*	24%	40*	0%
CCC(CC)C(=O)N1CCc2cc(OC)c(OC)cc2C1COc1ccc2c(C)cc(=O)oc2c1 (stereo not given)	x	u	x	-1%
CCCCn1c(-c2ccco2)nc2ccccc2c1=O	17	-20%	6	56µM*
CCOc1ccc(C(=O)Nc2ccc(Cl)cn2)cc1Cl	106*	x	38*	-12%
c1ccc(-c2ccc(OCCN3CCCC3)cc2)cc1	52*	x	32*	x
O=C(CSc1cn(CC(=O)N2CCCC2)c2ccccc12)Nc1cc(C(F)(F)F)ccc1Cl	x	-16%	x	-4%
CCOc1ccccc1CNc1ccc(O)cc1	23	12%	7	x
